Common to all, as to assay: DAPPL (digital affinity profiling via proximity ligation, sequencing); 10 mM Tris-HCl pH 7.5, 50 mM NaCl, 1 mM DTT, 4% glycerol, room temperature, 30 min; GST-TFs on glutathione beads, 16-mer random dsDNA library, 0.1% formaldehyde crosslink after washing; high values mean tight binding
Common to all, as to details: protein: recombinant; tags: N-terminal GST; dsDNA, one strand shown

In one assay the target is T1, GABPA (Homo sapiens, UniProt Q06546 1-454).
T1 sequence: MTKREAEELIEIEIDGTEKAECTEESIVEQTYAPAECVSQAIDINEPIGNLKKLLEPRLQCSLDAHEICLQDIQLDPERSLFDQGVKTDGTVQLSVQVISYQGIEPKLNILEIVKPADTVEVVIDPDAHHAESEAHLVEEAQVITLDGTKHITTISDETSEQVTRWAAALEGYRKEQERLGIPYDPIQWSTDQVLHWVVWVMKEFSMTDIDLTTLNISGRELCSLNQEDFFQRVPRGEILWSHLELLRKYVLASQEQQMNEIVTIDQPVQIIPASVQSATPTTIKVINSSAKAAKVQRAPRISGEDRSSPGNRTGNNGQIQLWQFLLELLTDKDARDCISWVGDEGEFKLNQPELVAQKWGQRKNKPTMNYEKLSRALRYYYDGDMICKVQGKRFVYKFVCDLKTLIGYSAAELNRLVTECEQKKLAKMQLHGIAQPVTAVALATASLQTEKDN
The method, boiled down: (§1)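 Each value of binding signal is a hexamer's read frequency for a factor divided by the same hexamer's frequency in the tag-only sample. Barcoded, bead-captured GST fusions of human transcription factors made in yeast were pooled with that sample and incubated with 200 nmole of a random double-stranded 16-mer DNA library in Tris/NaCl/DTT/glycerol buffer at room temperature for 30 min. Washing, 0.1% formaldehyde crosslinking, proximity ligation, PCR and Illumina NextSeq500 sequencing followed.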

For another assay, the target named is T2, ERG (Homo sapiens, UniProt P11308 1-479).
T2 sequence: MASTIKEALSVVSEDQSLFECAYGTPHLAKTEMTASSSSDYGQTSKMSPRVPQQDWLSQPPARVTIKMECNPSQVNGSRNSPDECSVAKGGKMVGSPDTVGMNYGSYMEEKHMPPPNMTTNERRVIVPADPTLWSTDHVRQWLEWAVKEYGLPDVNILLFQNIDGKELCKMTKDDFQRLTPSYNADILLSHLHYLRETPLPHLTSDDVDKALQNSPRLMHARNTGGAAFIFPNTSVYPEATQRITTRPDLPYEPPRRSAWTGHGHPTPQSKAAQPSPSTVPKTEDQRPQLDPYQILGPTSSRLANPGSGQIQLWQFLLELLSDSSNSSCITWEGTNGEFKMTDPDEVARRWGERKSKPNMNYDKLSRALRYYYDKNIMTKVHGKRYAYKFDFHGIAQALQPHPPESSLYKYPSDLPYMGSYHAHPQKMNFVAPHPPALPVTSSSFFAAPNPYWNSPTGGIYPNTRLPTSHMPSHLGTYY
The method, boiled down:
as §1

The target in the next assay is T3, EHF (Homo sapiens, UniProt Q9NZC4 1-300).
T3 sequence: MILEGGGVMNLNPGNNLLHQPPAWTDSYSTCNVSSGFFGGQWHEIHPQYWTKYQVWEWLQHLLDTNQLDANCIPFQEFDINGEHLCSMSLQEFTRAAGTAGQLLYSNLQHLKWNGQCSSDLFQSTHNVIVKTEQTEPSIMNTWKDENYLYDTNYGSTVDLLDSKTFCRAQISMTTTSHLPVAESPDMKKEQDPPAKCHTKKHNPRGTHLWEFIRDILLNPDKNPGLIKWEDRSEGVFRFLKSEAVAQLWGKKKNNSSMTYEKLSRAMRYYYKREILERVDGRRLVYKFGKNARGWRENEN
The method, boiled down: as §1

The target in the next assay is SPIB (Homo sapiens, UniProt Q01892 1-262). The method, boiled down: as §1
Another assay has as its target ETV5 (Homo sapiens, UniProt P41161 1-510). The method, boiled down: as §1
In a further assay the target is T4, SPIC (Homo sapiens, UniProt Q8N5J4 1-248).
T4 sequence: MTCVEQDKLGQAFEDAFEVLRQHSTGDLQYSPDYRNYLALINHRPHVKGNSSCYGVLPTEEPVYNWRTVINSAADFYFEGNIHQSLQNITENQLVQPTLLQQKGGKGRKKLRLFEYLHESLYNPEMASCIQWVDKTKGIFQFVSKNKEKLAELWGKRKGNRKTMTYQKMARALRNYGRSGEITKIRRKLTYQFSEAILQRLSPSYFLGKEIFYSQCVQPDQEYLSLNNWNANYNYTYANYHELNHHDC
The method in brief: as §1

Another assay concerns the target ELF4 (Homo sapiens, UniProt Q99607 1-663). The method, boiled down: as §1
A further assay addresses T5, ETV3L (Homo sapiens, UniProt Q6ZN32 1-361).
T5 sequence: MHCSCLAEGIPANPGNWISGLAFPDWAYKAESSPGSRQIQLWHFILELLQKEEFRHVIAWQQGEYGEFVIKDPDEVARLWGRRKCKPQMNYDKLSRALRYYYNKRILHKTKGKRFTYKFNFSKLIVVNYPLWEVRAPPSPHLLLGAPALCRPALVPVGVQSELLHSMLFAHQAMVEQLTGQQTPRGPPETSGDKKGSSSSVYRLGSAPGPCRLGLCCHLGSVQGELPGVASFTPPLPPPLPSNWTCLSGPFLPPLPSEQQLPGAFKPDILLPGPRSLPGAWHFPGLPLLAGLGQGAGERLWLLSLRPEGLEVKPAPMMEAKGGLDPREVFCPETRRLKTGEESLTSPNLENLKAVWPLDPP
The method, boiled down:
as §1

Another assay concerns the target T6, ETS2 (Homo sapiens, UniProt P15036 1-469).
T6 sequence: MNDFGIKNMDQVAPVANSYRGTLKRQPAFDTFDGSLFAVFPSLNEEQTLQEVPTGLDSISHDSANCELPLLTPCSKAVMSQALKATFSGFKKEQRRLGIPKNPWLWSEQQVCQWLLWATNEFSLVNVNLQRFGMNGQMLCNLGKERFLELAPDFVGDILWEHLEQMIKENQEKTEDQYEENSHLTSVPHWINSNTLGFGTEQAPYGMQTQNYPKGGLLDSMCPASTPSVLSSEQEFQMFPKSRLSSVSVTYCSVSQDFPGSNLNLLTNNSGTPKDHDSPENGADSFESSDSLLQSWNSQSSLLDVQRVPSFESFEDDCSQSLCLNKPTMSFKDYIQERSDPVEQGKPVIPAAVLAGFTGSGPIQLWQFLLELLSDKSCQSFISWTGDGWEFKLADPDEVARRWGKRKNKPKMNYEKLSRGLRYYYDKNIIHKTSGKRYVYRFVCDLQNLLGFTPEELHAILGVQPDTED
The method in brief: as §1

A further assay deals with T7, ETV7 (Homo sapiens, UniProt Q9Y603 1-341).
T7 sequence: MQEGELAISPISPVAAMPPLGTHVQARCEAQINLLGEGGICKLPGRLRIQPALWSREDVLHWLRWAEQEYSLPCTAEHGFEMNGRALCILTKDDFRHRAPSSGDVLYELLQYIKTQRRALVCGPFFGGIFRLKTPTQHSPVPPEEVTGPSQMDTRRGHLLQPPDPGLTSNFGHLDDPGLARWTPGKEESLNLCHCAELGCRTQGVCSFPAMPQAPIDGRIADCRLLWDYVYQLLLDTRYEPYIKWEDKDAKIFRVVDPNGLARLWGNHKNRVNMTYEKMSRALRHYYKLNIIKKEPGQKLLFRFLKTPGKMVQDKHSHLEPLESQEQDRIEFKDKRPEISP
The method in brief:
as §1

The target of the next assay is T8, ETV3 (Homo sapiens, UniProt P41162-2 1-143).
T8 sequence: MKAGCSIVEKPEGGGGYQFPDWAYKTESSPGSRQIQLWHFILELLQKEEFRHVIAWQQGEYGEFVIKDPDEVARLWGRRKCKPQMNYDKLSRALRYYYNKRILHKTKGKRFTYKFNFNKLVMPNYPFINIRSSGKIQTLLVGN
The method in brief: as §1

Another assay has as its target T9, ELK1 (Homo sapiens, UniProt P19419 1-428).
T9 sequence: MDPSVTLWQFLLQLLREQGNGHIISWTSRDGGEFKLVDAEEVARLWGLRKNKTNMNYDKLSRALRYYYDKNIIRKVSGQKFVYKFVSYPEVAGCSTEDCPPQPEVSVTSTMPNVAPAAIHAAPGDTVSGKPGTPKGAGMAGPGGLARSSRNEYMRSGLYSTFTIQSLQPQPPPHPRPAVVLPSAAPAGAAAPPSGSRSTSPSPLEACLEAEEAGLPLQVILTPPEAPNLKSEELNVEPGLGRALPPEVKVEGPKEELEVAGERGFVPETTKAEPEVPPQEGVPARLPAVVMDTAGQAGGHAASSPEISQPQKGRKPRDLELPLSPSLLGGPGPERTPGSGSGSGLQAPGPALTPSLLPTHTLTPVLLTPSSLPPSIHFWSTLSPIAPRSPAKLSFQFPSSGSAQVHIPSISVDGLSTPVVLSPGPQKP
The method in brief:
as §1

The target in another assay is ELF1 (Homo sapiens, UniProt P32519 1-619). The method in brief:
as §1

Another assay deals with SPI1 (Homo sapiens, UniProt P17947 1-270). The method, boiled down:
as §1

A further assay has as its target T10, ELK4 (Homo sapiens, UniProt P28324-2 1-405).
T10 sequence: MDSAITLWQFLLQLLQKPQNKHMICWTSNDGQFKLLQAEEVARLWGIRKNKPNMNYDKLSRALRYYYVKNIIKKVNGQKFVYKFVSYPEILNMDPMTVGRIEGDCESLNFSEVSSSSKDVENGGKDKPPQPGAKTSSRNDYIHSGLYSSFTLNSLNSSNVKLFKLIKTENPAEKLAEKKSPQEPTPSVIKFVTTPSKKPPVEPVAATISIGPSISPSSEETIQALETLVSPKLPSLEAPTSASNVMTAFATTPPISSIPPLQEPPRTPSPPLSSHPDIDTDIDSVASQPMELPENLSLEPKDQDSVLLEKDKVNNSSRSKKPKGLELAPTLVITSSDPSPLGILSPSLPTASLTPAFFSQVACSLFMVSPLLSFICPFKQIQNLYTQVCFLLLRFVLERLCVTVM
The method, boiled down:
as §1

Another assay deals with ETV1 (Homo sapiens, UniProt P50549 1-477). The method, boiled down:
as §1

For another assay, the target named is T11, ERF (Homo sapiens, UniProt P50548 1-548).
T11 sequence: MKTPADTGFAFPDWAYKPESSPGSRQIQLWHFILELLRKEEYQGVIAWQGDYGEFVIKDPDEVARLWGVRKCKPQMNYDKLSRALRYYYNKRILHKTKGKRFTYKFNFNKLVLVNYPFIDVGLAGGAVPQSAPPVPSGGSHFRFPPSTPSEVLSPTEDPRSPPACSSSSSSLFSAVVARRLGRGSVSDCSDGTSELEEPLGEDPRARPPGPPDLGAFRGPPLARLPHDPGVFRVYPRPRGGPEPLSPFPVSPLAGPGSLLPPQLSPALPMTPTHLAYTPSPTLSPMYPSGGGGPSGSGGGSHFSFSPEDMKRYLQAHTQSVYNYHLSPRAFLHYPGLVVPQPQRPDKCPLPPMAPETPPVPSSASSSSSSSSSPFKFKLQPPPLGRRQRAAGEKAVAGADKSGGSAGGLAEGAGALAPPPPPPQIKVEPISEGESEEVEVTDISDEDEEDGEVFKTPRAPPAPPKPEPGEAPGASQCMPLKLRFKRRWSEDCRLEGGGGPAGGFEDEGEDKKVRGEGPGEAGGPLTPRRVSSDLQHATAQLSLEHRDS
The method, boiled down: as §1

Another assay has as its target T12, SPDEF (Homo sapiens, UniProt O95238 1-335).
T12 sequence: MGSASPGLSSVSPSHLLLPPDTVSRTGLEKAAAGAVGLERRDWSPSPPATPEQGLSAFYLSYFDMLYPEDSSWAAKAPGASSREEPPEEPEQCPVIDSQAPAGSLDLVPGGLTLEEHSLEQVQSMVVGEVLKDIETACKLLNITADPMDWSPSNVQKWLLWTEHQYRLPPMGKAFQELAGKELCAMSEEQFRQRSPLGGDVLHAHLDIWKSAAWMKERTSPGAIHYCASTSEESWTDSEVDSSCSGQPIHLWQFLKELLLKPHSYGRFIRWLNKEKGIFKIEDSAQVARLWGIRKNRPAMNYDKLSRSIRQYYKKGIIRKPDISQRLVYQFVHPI
The method, boiled down:
as §1

Another assay addresses ETV6 (Homo sapiens, UniProt P41212 1-452). The method in brief: as §1

Data on 2 sequences can be found in article PMC7862700, “An all-to-all approach to the identification of sequence-specific readers for epigenetic DNA modifications on cytosine”.

Sequence of ETV5 (P41161 whole entry): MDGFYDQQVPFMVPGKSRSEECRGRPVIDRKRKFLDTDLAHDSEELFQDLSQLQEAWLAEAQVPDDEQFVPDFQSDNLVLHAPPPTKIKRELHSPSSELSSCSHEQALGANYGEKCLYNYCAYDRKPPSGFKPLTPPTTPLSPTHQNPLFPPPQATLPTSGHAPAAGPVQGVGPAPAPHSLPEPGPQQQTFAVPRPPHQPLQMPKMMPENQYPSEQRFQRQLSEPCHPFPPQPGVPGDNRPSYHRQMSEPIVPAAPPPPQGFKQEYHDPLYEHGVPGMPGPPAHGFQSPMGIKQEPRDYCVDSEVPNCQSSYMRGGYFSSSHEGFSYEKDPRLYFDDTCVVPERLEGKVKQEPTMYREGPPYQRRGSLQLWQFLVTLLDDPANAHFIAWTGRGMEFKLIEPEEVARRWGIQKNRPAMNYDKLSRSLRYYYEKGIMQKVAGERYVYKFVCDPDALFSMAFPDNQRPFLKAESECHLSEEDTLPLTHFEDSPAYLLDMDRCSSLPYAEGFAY
Sequence of ELF4 (Q99607 whole entry): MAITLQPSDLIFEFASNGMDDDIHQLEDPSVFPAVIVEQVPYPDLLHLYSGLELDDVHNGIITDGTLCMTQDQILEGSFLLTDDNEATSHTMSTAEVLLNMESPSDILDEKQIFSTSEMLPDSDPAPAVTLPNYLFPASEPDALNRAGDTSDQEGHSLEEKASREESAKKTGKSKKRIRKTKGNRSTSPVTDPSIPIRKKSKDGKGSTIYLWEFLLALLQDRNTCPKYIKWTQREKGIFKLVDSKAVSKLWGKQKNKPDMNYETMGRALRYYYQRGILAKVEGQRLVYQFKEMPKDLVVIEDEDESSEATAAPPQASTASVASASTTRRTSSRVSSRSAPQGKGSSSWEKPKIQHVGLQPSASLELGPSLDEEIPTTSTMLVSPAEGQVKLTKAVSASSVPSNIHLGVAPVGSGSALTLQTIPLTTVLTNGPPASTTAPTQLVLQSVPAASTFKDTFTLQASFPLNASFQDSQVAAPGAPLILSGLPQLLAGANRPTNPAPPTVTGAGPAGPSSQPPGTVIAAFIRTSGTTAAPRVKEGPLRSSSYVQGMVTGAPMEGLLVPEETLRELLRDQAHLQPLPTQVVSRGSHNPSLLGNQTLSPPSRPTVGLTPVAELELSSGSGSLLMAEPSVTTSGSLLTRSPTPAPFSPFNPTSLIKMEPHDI
Sequence of SPIB (Q01892 whole entry): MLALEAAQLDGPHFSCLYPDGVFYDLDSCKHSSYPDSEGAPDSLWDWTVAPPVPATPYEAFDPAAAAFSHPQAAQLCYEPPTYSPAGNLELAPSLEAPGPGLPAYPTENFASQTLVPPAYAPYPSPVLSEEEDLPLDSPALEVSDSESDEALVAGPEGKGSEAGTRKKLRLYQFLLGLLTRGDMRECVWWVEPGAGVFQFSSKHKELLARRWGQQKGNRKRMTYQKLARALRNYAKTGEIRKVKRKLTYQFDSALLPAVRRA
Sequence of ETV1 (P50549 whole entry): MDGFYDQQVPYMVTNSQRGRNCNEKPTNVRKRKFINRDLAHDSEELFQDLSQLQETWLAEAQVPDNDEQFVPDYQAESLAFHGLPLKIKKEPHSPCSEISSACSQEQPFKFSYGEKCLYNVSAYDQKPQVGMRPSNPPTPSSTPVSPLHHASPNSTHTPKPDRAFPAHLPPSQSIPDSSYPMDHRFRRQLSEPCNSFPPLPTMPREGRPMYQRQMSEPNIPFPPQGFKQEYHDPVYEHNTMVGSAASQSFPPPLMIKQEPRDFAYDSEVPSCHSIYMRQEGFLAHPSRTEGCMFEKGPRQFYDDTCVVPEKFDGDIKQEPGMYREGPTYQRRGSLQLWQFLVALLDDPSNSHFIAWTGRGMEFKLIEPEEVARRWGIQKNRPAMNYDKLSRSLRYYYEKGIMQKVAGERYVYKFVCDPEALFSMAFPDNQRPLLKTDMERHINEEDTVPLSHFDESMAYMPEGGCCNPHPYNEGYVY
Sequence of ETV6 (P41212 whole entry): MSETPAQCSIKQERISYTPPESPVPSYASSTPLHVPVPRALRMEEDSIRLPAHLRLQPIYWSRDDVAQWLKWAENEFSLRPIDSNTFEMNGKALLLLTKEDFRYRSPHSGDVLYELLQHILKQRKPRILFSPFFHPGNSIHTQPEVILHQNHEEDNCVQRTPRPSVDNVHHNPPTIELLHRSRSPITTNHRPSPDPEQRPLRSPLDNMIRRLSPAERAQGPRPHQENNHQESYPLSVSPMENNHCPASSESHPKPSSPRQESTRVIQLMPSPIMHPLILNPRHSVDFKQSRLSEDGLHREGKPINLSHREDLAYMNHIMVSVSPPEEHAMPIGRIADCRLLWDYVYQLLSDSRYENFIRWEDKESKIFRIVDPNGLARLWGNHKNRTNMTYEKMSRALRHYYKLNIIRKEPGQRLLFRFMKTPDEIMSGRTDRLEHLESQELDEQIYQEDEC
Sequence of ELF1 (P32519 whole entry): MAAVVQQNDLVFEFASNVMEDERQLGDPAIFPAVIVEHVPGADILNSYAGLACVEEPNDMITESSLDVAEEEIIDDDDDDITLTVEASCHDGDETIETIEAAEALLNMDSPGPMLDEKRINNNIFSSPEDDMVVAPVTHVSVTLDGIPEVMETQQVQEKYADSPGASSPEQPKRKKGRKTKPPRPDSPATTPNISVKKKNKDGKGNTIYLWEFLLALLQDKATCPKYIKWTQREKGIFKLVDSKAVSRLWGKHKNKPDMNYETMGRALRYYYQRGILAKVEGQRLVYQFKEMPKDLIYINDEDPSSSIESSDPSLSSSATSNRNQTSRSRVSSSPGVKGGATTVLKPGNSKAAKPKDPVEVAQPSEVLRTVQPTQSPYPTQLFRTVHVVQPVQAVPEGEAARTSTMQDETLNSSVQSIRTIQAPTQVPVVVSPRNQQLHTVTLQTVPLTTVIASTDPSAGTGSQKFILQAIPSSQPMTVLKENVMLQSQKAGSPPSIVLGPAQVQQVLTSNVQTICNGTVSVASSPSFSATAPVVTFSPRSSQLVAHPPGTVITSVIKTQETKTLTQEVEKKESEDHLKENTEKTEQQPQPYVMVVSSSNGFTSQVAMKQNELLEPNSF

For the sequence CGGCTG, the binding signal with GABPA was 1.03 fold enrichment (6-mer frequency, TF over GST control); with ERG, 1.04 fold enrichment (6-mer frequency, TF over GST control); with EHF, 1.05 fold enrichment (6-mer frequency, TF over GST control); in the assay with SPIB, 1.03 fold enrichment (6-mer frequency, TF over GST control); with ETV5 it was 1.01 fold enrichment (6-mer frequency, TF over GST control); with SPIC, 1.12 fold enrichment (6-mer frequency, TF over GST control). In addition, the binding signal is 1.12 fold enrichment (6-mer frequency, TF over GST control) in the assay with ELF4; 1.02 fold enrichment (6-mer frequency, TF over GST control) with ETV3L; 1.07 fold enrichment (6-mer frequency, TF over GST control) in the assay with ETS2; 1.1 fold enrichment (6-mer frequency, TF over GST control) in the assay with ETV7; 1.01 fold enrichment (6-mer frequency, TF over GST control) with ETV3.

For the sequence AGCACA, the binding signal with ELK1 is 1.01 fold enrichment (6-mer frequency, TF over GST control); with GABPA, 1.08 fold enrichment (6-mer frequency, TF over GST control); with ERG it was 1.03 fold enrichment (6-mer frequency, TF over GST control); with ELF1, 1.06 fold enrichment (6-mer frequency, TF over GST control); in the assay with EHF, 1.04 fold enrichment (6-mer frequency, TF over GST control); with SPI1, 1.06 fold enrichment (6-mer frequency, TF over GST control). The binding signal with ETV5 was 1.07 fold enrichment (6-mer frequency, TF over GST control); with SPIC, 1.02 fold enrichment (6-mer frequency, TF over GST control); with ELF4, 1.08 fold enrichment (6-mer frequency, TF over GST control); in the assay with ELK4, 1.02 fold enrichment (6-mer frequency, TF over GST control); with ETV1, 1.02 fold enrichment (6-mer frequency, TF over GST control); with ERF, 1.13 fold enrichment (6-mer frequency, TF over GST control). The binding signal is 1.14 fold enrichment (6-mer frequency, TF over GST control) with ETV3L; 1.02 fold enrichment (6-mer frequency, TF over GST control) with ETS2; 1.07 fold enrichment (6-mer frequency, TF over GST control) with SPDEF; 1.01 fold enrichment (6-mer frequency, TF over GST control) with ETV7; 1.05 fold enrichment (6-mer frequency, TF over GST control) in the assay with ETV3; 1.11 fold enrichment (6-mer frequency, TF over GST control) with ETV6.
